Values joined by “and” are separate entries in the source; they are usually repeats but may differ in a detail not shown here. Equal entries are not always repeated. More than one record can exist for a structure, and the calls need not agree. Active and inactive are the calls of the source. Rule for the calls: active = hit-call score of the fitted dose curve at least 0.9, where 1 is the maximum; inactive = score below 0.9.

39 molecules from PubChem BioAssay (EPA / NIEHS) can be followed below.

Read-out in this experiment: Intercellular Adhesion Molecule 1 (ICAM1), ICAM1 (gene 3383)
The experiment is described as follows: BSK_KF3CT_ICAM1: BioMAP Diversity Plus: KF3CT Assay for Intercellular Adhesion Molecule 1 (ICAM1) Biomarker Activity (AID 2283067). The settings on record: primary human keratinocytes with fibroblasts; actives raise or lower the signal. As to the method: BSK_KF3CT is a cell-based, multiplexed-readout assay that uses keratinocytes and foreskin fibroblasts, a human skin primary cell co-culture, with measurements taken at 24 hours after chemical dosing in a 96-well plate.BSK_KF3CT_ICAM1 is an assay component measured in the BSK_KF3CT assay. It measures ICAM-1 antibody related to regulation of gene expression using ELISA technology.Data from the assay component BSK_KF3CT_ICAM1 was analyzed into 1 assay endpoint. This assay endpoint, BSK_KF3CT_ICAM1, was analyzed with bidirectional fitting relative to DMSO as the negative control and baseline of activity. Using a type of binding reporter, gain or loss-of-signal activity can be used to understand changes in the signaling as they relate to the gene ICAM1. Furthermore, this assay endpoint can be referred to as a primary readout, because this assay has produced multiple assay endpoints where this one serves a signaling function. To generalize the intended target to other relatable targets, this assay endpoint is annotated to the cell adhesion molecules intended target family, where the subfamily is Immunoglobulin CAM.
The levels of cell surface (or secreted, indicated by the prefix "s") biomarker endpoints were measured by ELISA. Overt cytotoxicity to cells in confluent adherent cultures (all systems other than the BT system) was assessed by measuring total protein levels using sulforhodamine B (SRB) staining in parallel cultures at the time of biomarker measurements, indicated as SRB endpoints. For proliferation assays for adherent cell types, individual cell types are cultured at sub-confluence and relative cell numbers quantified by SRB staining at time points optimized for each system (48 h: 3C and CASM3C systems; 72 h: BT and HDF3CGF systems; 96 h: SAg system). SRB was performed by staining cells with 0.1% SRB after fixation with 10% TCA and reading wells at 560 nm.Viability and proliferation of PBMC (T cells) was quantified by Alamar Blue reduction for the SAg and BT systems. For PBMC viability (referred to as PBMC Cytotoxicity within the assay endpoint names), cells were plated (75,000/well in a 96-well plate) and then chemical samples added for 1 h before addition of activators, SEB and TSST-1 (20 ng/mL final concentration each). Cells were incubated for 90 h. Then, Alamar Blue (20 uL/well) (Invitrogen, Cat DAL1100) was added for 6 h, and the plates were read with a fluorescence microplate reader at 546/580 nm (excitation/emission). For PBMC proliferation, cells were plated and activated as above but incubated for only 16 h prior to addition of Alamar Blue. Plates were read after 6 h.
What is called AC50 is the concentration giving half of the maximal activity seen. For the molecule `CCCCNC(=O)OCC#CI`, the AC50 is 35.1 µM (active) and 15.5 µM (active). For `CCOc1cc(Oc2ccc(C(F)(F)F)cc2Cl)ccc1[N+](=O)[O-]`, the result was inactive. The same measure, in the same setting: the same measure for `COC(=O)C=C(C)OP(=O)(OC)OC`: “inactive”.

Take `CS/C(C)=N/OC(=O)N(C)SN(C)C(=O)O/N=C(\C)SC`: the AC50 was 11.1 µM (active). Turning to `CC1=C(C(=O)Nc2ccccc2)SCCO1`, the result was inactive. The same measure, in the same setting: as for `CC(Oc1ccc(Cl)cc1Cl)C(=O)O` (stereo not given), the entry is “inactive”.

As to `Cc1ccc(-c2c(Cl)nc(C#N)n2S(=O)(=O)N(C)C)cc1`, the outcome was inactive. Take `N#Cc1cc(Br)c(O)c(Br)c1`: the result was inactive. The same measure, in the same setting: as for `CC(C)C1(C)N=C(c2nc3ccccc3cc2C(=O)O)NC1=O` (stereo not given), the entry is “inactive”; as for `CCCCOC(=O)c1ccccc1C(=O)OCCCC`, “inactive”; as for `C=CCC1=C(C)[C@@H](OC(=O)[C@@H]2[C@@H](C=C(C)C)C2(C)C)CC1=O`, “inactive”.

As to `O=C(Nc1ccccc1)Nc1ccnc(Cl)c1`, the result was inactive. For `COC(=O)C(C)Oc1ccc(Oc2ccc(Cl)cc2Cl)cc1` (stereo not given), the AC50 is 25.1 µM (active) and the result was inactive. On to `CCCCNC(=O)n1c(NC(=O)OC)nc2ccccc21`, for which the outcome was inactive. Same read-out and setting: as for `COc1ccc(C(c2ccc(OC)cc2)C(Cl)(Cl)Cl)cc1`, the entry is “inactive”; as for `CCON=C(CC)C1=C(O)CC(c2c(C)cc(C)cc2C)CC1=O` (stereo not given), “inactive”; as for `N#CC(CCc1ccc(Cl)cc1)(Cn1cncn1)c1ccccc1` (stereo not given), “inactive”. On the same count and under the same terms, the same measure for `COc1nc(C)nc(NC(=O)NS(=O)(=O)c2ccccc2CCC(F)(F)F)n1`: “inactive”. Turning to `CCc1nn(C)c(C(=O)NCc2ccc(C(C)(C)C)cc2)c1Cl`, the AC50 is 32.9 µM (active). As for `N#Cc1nn(-c2c(Cl)cc(C(F)(F)F)cc2Cl)c(N)c1S(=O)C(F)(F)F` (stereo not given), the outcome was inactive. For `COc1nc(C)nc(NC(=O)NS(=O)(=O)c2ccccc2Cl)n1`, the result was inactive. As to `CON(C)C(=O)Nc1ccc(Cl)c(Cl)c1`, the outcome was inactive. Regarding `Cc1cc(Cl)ccc1OCC(=O)O`, the outcome was inactive. Regarding `CC1COC(Cn2cncn2)(c2ccc(Oc3ccc(Cl)cc3)cc2Cl)O1` (stereo not given), the AC50 was 38.2 µM (active). On to `Cc1c(F)c(F)c(COC(=O)C2C(/C=C(\Cl)C(F)(F)F)C2(C)C)c(F)c1F` (stereo not given), for which the result was inactive. In the case of `CCCN(CCC)c1c([N+](=O)[O-])cc(S(N)(=O)=O)cc1[N+](=O)[O-]`, the result was inactive.

On to `Fc1ccc(Oc2ccnc3cc(Cl)cc(Cl)c23)cc1`, for which the result was inactive. Turning to `O=C(O)COc1nc(Cl)c(Cl)cc1Cl`, the outcome was inactive. For the molecule `CCOC(=O)CC(SP(=S)(OC)OC)C(=O)OCC` (stereo not given), the outcome was inactive. Consider `COc1cnc(OC)n2nc(NS(=O)(=O)c3c(OCC(F)F)cccc3C(F)(F)F)nc12`, for which the outcome was inactive. Still for that read-out and setting: as for `CNC(=O)ON=CC(C)(C)SC`, the entry is “inactive”. Still for that read-out and setting: the same measure for `CCNc1nc(Cl)nc(NC(C)C)n1`: “inactive”; for `COC(=O)N(OC)c1ccccc1COc1ccn(-c2ccc(Cl)cc2)n1`: “inactive”.

In the case of `CCCC1COC(Cn2cncn2)(c2ccc(Cl)cc2Cl)O1` (stereo not given), the result was inactive.

With `CCOP(=S)(OCC)SCn1c(=O)oc2cc(Cl)ccc21`, the AC50 is 7.36 µM (active). For `CCOC(=O)C(Cl)Cc1cc(-n2nc(C)n(C(F)F)c2=O)c(F)cc1Cl` (stereo not given), the outcome was inactive. For `CCNc1nc(Cl)nc(NCC)n1`, the outcome was inactive. For the molecule `CCCCC(CC)COC(=O)c1ccccc1C(=O)OCC(CC)CCCC` (stereo not given), the result was inactive. The same measure, in the same setting: as for `C=CC1(C)OC(=O)N(c2cc(Cl)cc(Cl)c2)C1=O` (stereo not given), the entry is “inactive”.
